# Screens (PubChem)
# Compounds with a hit are over-represented: about 10% of the library has one in this group of screens.
# HEK cytotox – kills HEK 293 cells; Potency, µM (doses to about 115 µM), without a hit: at the top dose activity change, negative = cytotoxicity, most hits filed as inhibitors; 94,000 tested, 6.6% active; AID 1345083; HEK 293 viability, ATP luminescence (CellTiter-Glo), 48-72 h; note: nearly all actives have a fitted effect of over 60% in size
#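 Luminescence from cellular ATP, measured with CellTiter-Glo, indicates HEK 293 viability. Cells plated at 250 cells/well are treated with compound for 48 or 72 hr at 37 degree Celsius before reagent addition.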
# GPT2 inhibitor – blocks human glutamate pyruvate transaminase 2 | AID 1671188 | Recombinant GPT2, coupled pyruvate oxidase/HRP Amplex Red fluorescence | Q8TD30 | 100,000 tested, 0.25% active | Potency, µM (titrated, usually from 57.7 µM), inactives show top-dose activity change, negative = inhibition, hits mostly inhibitors; note: nearly all actives have a fitted effect of over 60% in size
#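 Fluorescence read-out: pyruvate from GPT2 turnover coupled to pyruvate oxidase, HRP and Amplex Red (0.2mM ThPP, 0.2U/mL PO and HRP, 50uM Amplex final). Substrates 250uM a-KG, 2mM L-alanine; enzyme 10ng/uL; 30 min RT.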
# hNpr1 antagonist – antagonists of human natriuretic peptide receptor Npr1 | HEK293 hNpr1 GloSensor cGMP, ANP-stimulated luminescence | Potency, µM (highest dose often 46.3 µM), for the others: at the highest dose activity change, negative = inhibition, usual class: inhibitors | 76,000 tested, 1.6% active | AID 1347048; calls by dose curve; note: nearly all actives have a fitted effect of over 60% in size
#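 HEK293 cells stably expressing human Npr1 and cGMP GloSensor pGS-40F, loaded 2 h with 2% GloSensor reagent, given compound 30 min at room temperature. Luminescence read before and 20 min after 0.1 nM hNppA.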
# FLuc inh – Photinus pyralis luciferase inhibition | P08659 | purified P. pyralis luciferase, luminescence, biochemical | Potency, µM (top dose mostly 115 µM), usual class: inhibitors | 76,000 tested, 2.5% active; note: nearly all actives have a fitted effect of over 65% in size
# Target sequence (P08659 whole entry, looked up): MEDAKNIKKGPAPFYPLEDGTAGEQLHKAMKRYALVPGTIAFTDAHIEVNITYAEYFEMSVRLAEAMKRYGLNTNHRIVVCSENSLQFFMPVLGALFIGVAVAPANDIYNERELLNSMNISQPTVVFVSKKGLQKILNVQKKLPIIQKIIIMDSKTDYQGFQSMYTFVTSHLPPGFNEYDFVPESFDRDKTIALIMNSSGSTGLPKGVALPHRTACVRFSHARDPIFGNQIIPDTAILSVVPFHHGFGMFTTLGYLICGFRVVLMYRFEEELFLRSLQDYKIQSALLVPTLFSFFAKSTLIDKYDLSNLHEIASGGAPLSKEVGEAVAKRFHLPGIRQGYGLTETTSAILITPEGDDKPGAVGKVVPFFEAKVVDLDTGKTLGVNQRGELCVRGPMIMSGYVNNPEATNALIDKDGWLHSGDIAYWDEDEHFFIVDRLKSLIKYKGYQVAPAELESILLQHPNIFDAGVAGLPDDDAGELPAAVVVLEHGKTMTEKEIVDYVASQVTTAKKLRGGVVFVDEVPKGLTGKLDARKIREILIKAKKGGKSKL
#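 Biochemical qHTS: compound (6-point titration) added to 10uM D-luciferin plus 10uM ATP in Tris acetate pH 7.5 buffer with Mg, Tween-20 and BSA, then purified enzyme at 10nM; light output imaged.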
# NIH3T3 tox – kills NIH 3T3 cells | Potency, µM (doses to about 96.7 µM), for inactives: at the highest dose activity change, negative = cytotoxicity, hits mostly inhibitors | NIH 3T3 viability, CellTiter-Glo ATP luminescence, 48-72 h | 94,000 tested, 4.3% active | AID 1345082; note: nearly all actives have a fitted effect of over 55% in size
#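 ATP-dependent luminescence (CellTiter-Glo) served as the viability signal for NIH 3T3 cells treated with compound for 48 or 72 hr at 37 °C.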
# Starred values were filed as active, the others as inactive; i = inactive; ? = inconclusive; / = no result shown; [ ] = another dose, or the depositor's remark. Unless noted, calls come from the whole dose curve; as a rule, active = well fitted curve in the direction sought with a large enough effect; inconclusive = small, poorly fitted or top-dose-only effect, or another doubt; inactive = no such curve, though single readings can be large; an effect the other way counts as inactive or inconclusive. % is set by controls: 0 for no effect and ±100 for the full control effect; potency is the fitted concentration of half-maximal effect.
SMILES,HEK cytotox,GPT2 inhibitor,hNpr1 antagonist,FLuc inh,NIH3T3 tox
Cc1ccsc1C(=O)N1CCC(CCC(=O)N2CCC(Cc3ccccc3)CC2)CC1,45µM*,-5%,?,i,?
Cc1ccc(CC(=O)N2CCCN(S(C)(=O)=O)c3ccccc32)cc1,-22%,-3%,0%,i,18µM*
CC1=C[C@@H](CNC(=O)Cn2cnnn2)[C@H](C(C)C)C[C@H]1Cc1nc2ccccc2n1C,?,4%[88.5 µM],?,i,89µM*
Cn1ccc2c(C(=O)NCCC(N)=O)nc(-c3ccccc3)cc21,-3%[172 µM],i,2%[70.6 µM],i,100µM*
Cc1ccc(-c2ccc3nnc(CNC(=O)c4cc(F)ccc4Cl)n3n2)cc1,32µM*,i,0%,i,?
Cc1ccc(NC2=N[C@H]3[C@@H](O)[C@H](O)C[C@H](C(=O)N(C)Cc4ccccc4)[C@H]3S2)cc1,3%[172 µM],?,-3%[70.6 µM],32µM*,-1%[174 µM]
CCc1cccc2c(C(CC(=O)NCc3ccco3)c3ccc(C)cc3)c[nH]c12 (stereo not given),35µM*,0%,-12%,i,?
CCNC(=O)NC[C@@H]1C=C(C)[C@H](Cc2nnc(-c3ccccc3F)o2)C[C@H]1C(C)C,?,-34%[88.5 µM],-28%[70.6 µM],i,?
O=C(NCc1ccccc1)c1cnc2n1CCN(Cc1ccccc1F)CC2,28µM*,3%[88.5 µM],-8%[70.6 µM],i,?
CN(C)c1ccc(CN2CCC3(Cc4ccccc4NC3=O)C2)cc1 (stereo not given),?,-5%[88.5 µM],5%[70.6 µM],i,?
COc1cccc(CC(=O)N2CCC3(CC2)OC(=O)N(Cc2csc(C)n2)C3(C)c2ccccc2)c1 (stereo not given),-40%,0%,-10%,i,7.1µM*
CC(c1ccc(F)cc1)N1Cc2cc(NC(=O)Cc3cccs3)ccc2OCC1=O (stereo not given),40µM*,i,?,i,?
COc1cccc(NC(=O)c2ccc3c(c2)NC(C)(CNc2ccccc2)CO3)c1 (stereo not given),40µM*,0%[88.5 µM],?,?,28µM*
COc1ccc(Cn2c(=O)c(C(=O)NCCc3ccc(F)cc3)nc3cccnc32)cc1,?,0%,/,/,?
CC(C)Oc1ccc(CN2CCC(CO)(Cc3ccccc3Cl)CC2)cc1CO,?,i,0%,i,25µM*
COc1cccc(NC(=O)[C@@H]2C[C@@H](c3ccc(F)cc3)N(CCOc3ccccc3)C2)c1,40µM*,-15%[88.5 µM],?,i,?
O=C1NC(=NC2CCCC2)C2(CCN(CC3CC3)C2)N1c1cc(F)cc(F)c1 (stereo not given),?,1%,/,/,?
CC(=O)Nc1cccc(-c2nc(N3CCOCC3)cc3c2CN(Cc2cnn(C)c2)C3=O)c1,-21%,-2%,9%,i,?
Cc1cc2c(c(=O)o1)C=C1CC[C@H]([C@H](C)Cn3cnc(=N)c4[nH]cnc43)C[C@@H]1O2,/,-8%,/,/,/
O=c1cc(N2CCOCC2)oc2c(-c3ccccc3Oc3ccccc3)nccc12,?,-8%[88.5 µM],-2%[70.6 µM],i,?
CCN1c2cc(C(=O)Nc3ccc(C(C)C)cc3)ccc2C(=O)N2CCCCCC21 (stereo not given),?,i,4%,i,22µM*
FC(F)(F)c1ccnc(N2CCOCC3(CN(Cc4ccccc4)C3)C2)n1,?,5%[88.5 µM],1%[70.6 µM],i,-24%[138 µM]
COc1ccc(-c2cc(C(=O)NCC(C)C)c3c(C4CCNC4)nn(C)c3n2)cc1 (stereo not given),?,i,/,/,20µM*
CN1CCN(C(=O)c2cn3cc(-c4cccnc4)sc3n2)CC1,0%[172 µM],-6%[88.5 µM],/,/,i
O[C@@H]1CCC2CC1[C@@H](O)CN2Cc1ccc(-c2ccccc2)cc1 (stereo not given in full),79µM*,/,/,/,?
SMILES,HEK cytotox,GPT2 inhibitor,hNpr1 antagonist,FLuc inh,NIH3T3 tox
CNC(=O)c1cc(-c2cccnc2)cc2c1OCCN2Cc1cccnc1,5%[172 µM],-5%[88.5 µM],8%[70.6 µM],i,?
CC(C)CCC(C)Nc1ncnc2c1CN(C1CCCNCC1)C(=O)CN2C (stereo not given),-23%,?,/,/,?
CNC(=O)C1CCN(Cc2ccccc2-c2cccnc2)CC1,i,-12%[88.5 µM],/,/,3%[138 µM]
COCCC(=O)N1CCCCC1c1noc(COc2ccc(C)cc2)n1 (stereo not given),-20%,3%,2%,i,-21%
CCOc1ccc(CC(=O)N2CCCN(C)c3ccccc32)cc1,89µM*,-4%,-8%,i,?
Cc1noc(C)c1-c1cc2c(cc(C)n2CCN(C)C)c(-c2cccc(O)c2)n1,56µM*,-1%[88.5 µM],-12%[70.6 µM],i,?
O=C(NCC1CC1)c1ccc2c(c1)OCCN(c1ccccc1)C2,11µM*,5%[88.5 µM],-4%[70.6 µM],i,?
CC1=C[C@@H](CN(C)CCC#N)[C@H](C(C)C)C[C@H]1Cc1nnc(-c2ccc(C)cc2)o1,50µM*,-6%[88.5 µM],?,i,?
COc1ccc(CCNC(=O)C2CCCCN2Cc2ccc(-c3cccs3)cc2)cc1 (stereo not given),?,2%,/,/,?
CC1CCN(C(=O)c2cc3c(s2)CCN(C(=O)c2ccc(Cl)cc2)C3)CC1,40µM*,-14%,-14%,i,?
CC1(C)[C@H]2CC[C@@H](CNC(=O)c3cccc(Br)c3)[C@@H]1C2,100µM*,0%[88.5 µM],-2%[70.6 µM],i,?
CC(Cc1cnccn1)NC(=O)c1ccc2nc(-c3ccc(F)cc3)cn2c1 (stereo not given),?,0%,6%,40µM*,-7%
O=C(NC1CCN(c2nccc(Nc3ccccc3Cl)n2)CC1)c1cccc(Cl)c1,?,i,/,/,?
C#CCNC(=O)c1nc(-c2cccc(C(F)(F)F)c2)c2ccccn12,50µM*,?,-24%[70.6 µM],i,?
Cc1ccc(OCc2nc(C3CCN(C(=O)c4ccn[nH]4)C3)no2)cc1 (stereo not given),?,3%,-15%,i,-26%
COCCNc1ncc(-c2ccsc2)c2c1OCC2,?,i,-13%[70.6 µM],22µM*,?
Cc1ccc(NC(=O)C2CCN(c3ccnc4ccnn34)CC2)cc1,?,4%[88.5 µM],/,/,?
O=C(NCCn1ccn2nc(-c3ccc(F)cc3)cc2c1=O)c1cccc(Cl)c1,-43%,i,?,i,-27%
